Assay outcomes from PubChem.
GRK2 inh: compounds blocking aptamer binding on GRK2 – biochemical, human GRK2, bead flow cytometry, HTS, primary screen | Beta-adrenergic receptor kinase 1 (Homo sapiens), P25098 | FAM-aptamer displacement from GRK2 | inhibition of aptamer binding, % at 10 µM | 330,000 tested, 0.59% active | AID 488847, 2010;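 active = inhibition of aptamer binding above 40%, roughly 3 SD of noise, on plates passing a quality check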;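 note: median bead fluorescence of bound FAM aptamer so fluorescent compounds give negative values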
Target sequence (P25098 whole entry, looked up): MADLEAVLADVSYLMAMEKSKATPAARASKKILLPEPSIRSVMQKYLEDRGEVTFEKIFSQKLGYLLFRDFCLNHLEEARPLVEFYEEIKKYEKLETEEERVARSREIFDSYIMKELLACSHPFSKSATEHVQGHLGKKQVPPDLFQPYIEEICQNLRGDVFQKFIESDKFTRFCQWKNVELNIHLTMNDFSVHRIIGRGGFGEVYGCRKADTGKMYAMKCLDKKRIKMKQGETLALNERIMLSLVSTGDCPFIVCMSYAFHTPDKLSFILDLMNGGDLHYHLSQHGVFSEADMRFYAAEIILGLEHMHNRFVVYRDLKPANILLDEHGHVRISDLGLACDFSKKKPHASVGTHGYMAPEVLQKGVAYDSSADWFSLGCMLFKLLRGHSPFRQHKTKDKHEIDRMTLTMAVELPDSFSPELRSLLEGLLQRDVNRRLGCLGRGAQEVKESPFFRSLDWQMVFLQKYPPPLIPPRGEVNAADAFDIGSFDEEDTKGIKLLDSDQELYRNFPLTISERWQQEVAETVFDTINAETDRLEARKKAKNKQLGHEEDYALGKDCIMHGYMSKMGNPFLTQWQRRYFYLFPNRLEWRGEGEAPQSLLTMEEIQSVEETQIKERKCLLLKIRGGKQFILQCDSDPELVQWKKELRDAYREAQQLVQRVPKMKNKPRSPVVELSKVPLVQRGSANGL
MEKK2 mut-MEK5: MEK5 binding signal on mutant MEKK2 PB1, primary screen, biochemical, multiplex bead flow cytometry, Alexa488-MEK5; Alexa488-MEK5 binding to MEKK2 mutant; percent response, % at 10 µM; 290,000 tested, 0.35% active; in the data active = percent response above about 24%, passing the limit was not always enough
MEKK2wt PB1 HTS: modulators of MEK5 binding to wildtype MEKK2, primary screen, biochemical, multiplex bead flow cytometry, Alexa488-MEK5; Mitogen-activated protein kinase kinase kinase 2 (Homo sapiens), Q9Y2U5; Alexa488-MEK5 binding to MEKK2 WT; actives lie on both sides; binding response (% of control), % at 10 µM; 290,000 tested, 1.1% active; AID 1531, 2009; in the data active = binding response below about 67% or above about 130%
MEKK3 PB1 HTS: modulators of MEKK3-MEK5 PB1 binding, primary screen, biochemical, wildtype MEKK3, multiplex bead flow cytometry, Alexa488-MEK5. bead-based flow cytometry, Alexa488-MEK5 binding to MEKK3; actives lie on both sides; 0 = blocked by unlabeled MEK5, 100 = vehicle. binding response (% of control), % at 10 µM. 290,000 tested, 1.4% active. AID 1529, 2009;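 active = binding response more than 3 SD above or below the average of its plate-row segment, actives on both sides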;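 note: Alexa488 bead fluorescence after subtracting the streptavidin-only scavenger bead signal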
MEKK2wt confirm: modulators of MEK5 binding to wildtype MEKK2, confirmation, biochemical, single concentration, multiplex bead flow cytometry. shares compounds with MEKK3 PB1 HTS. 5,900 tested, 2.4% active. Alexa488-MEK5 binding to MEKK2 WT; actives lie on both sides. binding response (% of control), % at 10 µM; in the data active = binding response below about 16% or above about 210%; inactive = in between
MEKK2mut confirm: mutant MEKK2 PB1-MEK5 binding signal retest – biochemical, single concentration, multiplex bead flow cytometry, confirmation; percent response, % at 10 µM; Alexa488-MEK5 binding to MEKK2 mutant; shares compounds with MEKK3 PB1 HTS; AID 1893, 2009; 5,900 tested, 2% active; in the data active = percent response mostly above about 71%, no sharp cut-off; inactive = mostly below about 38%;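 note: higher means compound restores mutant binding toward wildtype level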
MEKK3-MEK5 inh: MEKK3 wild-type PB1 binding to MEK5, inhibitors, confirmation, biochemical, bead multiplex flow cytometry, single concentration, wildtype. Alexa488-MEK5 binding to MEKK3; hits give low values. shares compounds with MEKK3 PB1 HTS. AID 1894, 2009. binding response (% of control), % at 10 µM. 5,900 tested, 1.8% active;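 active = binding response below 72% of control, or above a set upper limit, though filed actives all read lower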;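 note: 100% = DMSO only wells and 0% = binding blocked by excess unlabeled MEK5; lower values mean stronger disruption of MEK5 binding to MEKK3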
* = called active by the depositor; [ ] = dose if it differs, or a comment. Compounds with a hit are over-represented: about 2.5% of the library has one in this group of screens.

Cn1cccc1/C=C(\C#N)C(N)=S was read as GRK2 inh 5, MEKK2 mut-MEK5 -3, MEKK2wt PB1 HTS 98 and MEKK3 PB1 HTS 97.
CC(Sc1nc(-c2ccccc2)cc(C(F)(F)F)n1)C(=O)N1CCC(C(N)=O)CC1 (stereo not drawn) was read as GRK2 inh 3, MEKK2 mut-MEK5 -12, MEKK2wt PB1 HTS 83, MEKK3 PB1 HTS 75*[inhibitor], MEKK2wt confirm 97, MEKK2mut confirm -5 and MEKK3-MEK5 inh 100.
For CCCn1c(SC(C)C(=O)NCC2CCCO2)nc2sc(CC)cc2c1=O (stereo not drawn) the results were GRK2 inh 0, MEKK2 mut-MEK5 0, MEKK2wt PB1 HTS 101 and MEKK3 PB1 HTS 101.
C=CCOc1ccc(/C=N/N2C(=O)C(CC(=O)Nc3ccc(F)cc3F)SC2=NC)cc1 (stereo not drawn) was read as GRK2 inh 0, MEKK2 mut-MEK5 0, MEKK2wt PB1 HTS 101, MEKK3 PB1 HTS 128*, MEKK2wt confirm 102, MEKK2mut confirm 0 and MEKK3-MEK5 inh 106.
For CC1=CC(C)(C)n2c(O)c(N=NC(N)=S)c3c(C)ccc1c32 the results were GRK2 inh 5, MEKK2 mut-MEK5 14, MEKK2wt PB1 HTS 107 and MEKK3 PB1 HTS 101.
`O=C(Nc1ccccc1)C1=C(c2ccccc2)S(=O)(=O)CCS1(=O)=O` gave MEKK2 mut-MEK5 -19, MEKK2wt PB1 HTS 8.0*[inhibitor], MEKK3 PB1 HTS 6.0*[inhibitor], MEKK2wt confirm 103, MEKK2mut confirm -4 and MEKK3-MEK5 inh 101.
`CCn1c(SCC(=O)O)nc2sc3c(c2c1=O)CCC3` gave GRK2 inh 35, MEKK2 mut-MEK5 -9, MEKK2wt PB1 HTS -1.0*[inhibitor], MEKK3 PB1 HTS 1.0*[inhibitor], MEKK2wt confirm 96, MEKK2mut confirm -6 and MEKK3-MEK5 inh 101.
COc1cc(CNC2CCCC2)cc(Cl)c1OCc1ccc(F)cc1 was read as GRK2 inh 0, MEKK2 mut-MEK5 25*, MEKK2wt PB1 HTS 126, MEKK3 PB1 HTS 98, MEKK2wt confirm 127, MEKK2mut confirm 10 and MEKK3-MEK5 inh 104.
`COc1ccc(/C=C2\SC(=O)N(CC(=O)NN3CCN(C)CC3)C2=O)cc1OC` gave GRK2 inh 3, MEKK2 mut-MEK5 -18, MEKK2wt PB1 HTS 86 and MEKK3 PB1 HTS 88.
`O=C(COC(=O)CN1C(=O)c2ccccc2C1=O)NC1CCCCC1` gave GRK2 inh 1, MEKK2 mut-MEK5 6, MEKK2wt PB1 HTS 103 and MEKK3 PB1 HTS 102.
Screening O=C1c2cccnc2C(Nc2ccc(Cl)cc2)N1Cc1cccs1 (stereo not drawn) returned GRK2 inh 7, MEKK2 mut-MEK5 -16, MEKK2wt PB1 HTS 54*[inhibitor], MEKK3 PB1 HTS 75*[inhibitor], MEKK2wt confirm 108, MEKK2mut confirm 7 and MEKK3-MEK5 inh 104.
Screening CC1(c2ccc(OC(F)F)cc2)NC(=O)N(CC(=O)Nc2ccc(S(N)(=O)=O)cc2)C1=O (stereo not drawn) returned GRK2 inh 2, MEKK2 mut-MEK5 -17, MEKK2wt PB1 HTS 49, MEKK3 PB1 HTS 46*[inhibitor], MEKK2wt confirm 95, MEKK2mut confirm -5 and MEKK3-MEK5 inh 97.
For O=[N+]([O-])c1cc([N+](=O)[O-])c2cc(-c3cccnc3)[nH]c2c1 the results were GRK2 inh 0.
Screening Cc1ccnc(SCc2cc(=O)c(OC(=O)c3ccc(Cl)c([N+](=O)[O-])c3)co2)n1 returned GRK2 inh 2, MEKK2 mut-MEK5 -1, MEKK2wt PB1 HTS 100 and MEKK3 PB1 HTS 101.
`Cc1ccc(Cn2c(=N)n(CC(O)COc3ccccc3)c3ccccc32)cc1` (stereo not drawn) gave GRK2 inh 0, MEKK2 mut-MEK5 13, MEKK2wt PB1 HTS 134*, MEKK3 PB1 HTS 109, MEKK2wt confirm 131, MEKK2mut confirm 17 and MEKK3-MEK5 inh 105.
`O=C(CCNC(=O)Cn1ccc2ccccc2c1=O)NCc1ccc(F)cc1Cl` gave GRK2 inh 0, MEKK2 mut-MEK5 -5, MEKK2wt PB1 HTS 94 and MEKK3 PB1 HTS 101.
For Cc1cccc(-c2cc3nc(C)cc(NCCCN(C)C)n3n2)c1 the results were GRK2 inh 0, MEKK2 mut-MEK5 -1, MEKK2wt PB1 HTS 99 and MEKK3 PB1 HTS 87.
`COc1ccc(CNC[C@@H](CCCCN(C)Cc2ccc(OC)cc2)N2C[C@H](c3ccccc3)N(CCc3ccc(Cl)c(Cl)c3)C(=O)C2=O)cc1` gave MEKK2 mut-MEK5 94*, MEKK2wt PB1 HTS 236*, MEKK3 PB1 HTS 111, MEKK2wt confirm 240*, MEKK2mut confirm 100* and MEKK3-MEK5 inh 92.
Screening COc1ccc(-c2csc(N(CCCN(C)C)C(=O)c3ccc(F)cc3)n2)cc1 returned GRK2 inh 0, MEKK2 mut-MEK5 25*, MEKK2wt PB1 HTS 140*, MEKK3 PB1 HTS 111, MEKK2wt confirm 124, MEKK2mut confirm 11 and MEKK3-MEK5 inh 102.
For Cc1ccc(S(=O)(=O)NNc2nnc(C)c(=O)[nH]2)cc1 the results were GRK2 inh 0, MEKK2 mut-MEK5 5, MEKK2wt PB1 HTS 129, MEKK3 PB1 HTS 135*, MEKK2wt confirm 101, MEKK2mut confirm -6 and MEKK3-MEK5 inh 99.
`CN(C)C(=O)COC(=O)c1cccc(CN2C(=O)c3ccccc3C2=O)c1` gave GRK2 inh 0, MEKK2 mut-MEK5 -3, MEKK2wt PB1 HTS 84, MEKK3 PB1 HTS 71*[inhibitor], MEKK2wt confirm 100, MEKK2mut confirm 0 and MEKK3-MEK5 inh 103.
`O=C(O)CN1C(=O)C(=O)N(Cc2ccccc2F)C1=O` gave GRK2 inh 2, MEKK2 mut-MEK5 3, MEKK2wt PB1 HTS 105 and MEKK3 PB1 HTS 102.
Cc1ccc(N(CC(=O)N2CCN(c3ccc(F)cc3)CC2)S(=O)(=O)c2c(C)noc2C)cc1 was read as GRK2 inh 1, MEKK2 mut-MEK5 4, MEKK2wt PB1 HTS 100 and MEKK3 PB1 HTS 102.
For CC1CCCCC1NC(=O)CSc1nnc(CC(=O)Nc2ccccc2F)n1C (stereo not drawn) the results were GRK2 inh 0, MEKK2 mut-MEK5 3, MEKK2wt PB1 HTS 101 and MEKK3 PB1 HTS 97.
S=C(Nc1ccccc1)Nc1cc(Cl)ccc1Oc1ccccc1 was read as GRK2 inh 0, MEKK2 mut-MEK5 7, MEKK2wt PB1 HTS 120, MEKK3 PB1 HTS 123*, MEKK2wt confirm 97, MEKK2mut confirm -4 and MEKK3-MEK5 inh 97.
For COC(=O)c1ccc(/C=C2/SC(=S)N(CCC(=O)NCCCN3CCOCC3)C2=O)cc1 the results were GRK2 inh 0, MEKK2 mut-MEK5 3, MEKK2wt PB1 HTS 97 and MEKK3 PB1 HTS 101.
